The record followed here is PubChem BioAssay (EPA / NIEHS).

Inconclusive results are not listed. Active and inactive are the calls of the source. Rule for the calls, unless noted: active = hit-call score of the fitted dose curve at least 0.9, where 1 is the maximum; inconclusive = response in the unintended direction; inactive = score below 0.9.

Experiment [1] can be described thus: TOX21_p53_BLA_p2_viability: Viability Assessment in the Tox21 HCT-116 p53 Agonism Beta-lactamase Assay, Phase 2 (AID 2283591).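 Note: compound exposure lasted 16 h at 37 °C; actives lower the ATP signal meaning cytotoxicity.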 In a few lines: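 HCT-116 p53-bla cells (4000/well) rested 5 h at 37C, then received compounds in DMSO (217-fold dilution) for 16 h at 37C, 5% CO2. After the CCF4 read, CellTiter-Glo was added; ATP luminescence was read after 30 min at room temperature.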

Experiment [2] concerns the target Cellular tumor antigen p53 (Homo sapiens) (UniProt P04637). Put plainly: TOX21_p53_BLA_p2_ratio: Tox21 HCT-116 p53 Agonism Beta-lactamase Assay, Ratio, Phase 2 (AID 2283592). Put shortly: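 In this cell-based reporter format, HCT116 cells were dosed with chemicals delivered from DMSO by 217-fold dilution and incubated 16 h at 37C. Emission at 460 and 530 nm after 2 h CCF4-AM loading provided the ratio, fitted upward versus DMSO.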

The nature of experiment [3]: TOX21_p53_BLA_p3_viability: Viability Assessment in the Tox21 HCT-116 p53 Agonism Beta-lactamase Assay, Phase 3 (AID 2283593).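 Note: cells exposed to compound for 16 h before reading.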 In a few lines: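 HCT-116 cells (4000/well) rested 5 h at 37C, then got DMSO compounds by pin tool (217-fold dilution) for 16 h at 37C, 5% CO2. After the bla read, CellTiter-Glo was added and luminescence read at 30 min, room temperature.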
Experiment [4] has as its target Cellular tumor antigen p53 (Homo sapiens) (UniProt P04637). Put plainly: TOX21_p53_BLA_p3_ratio: Tox21 HCT-116 p53 Agonism Beta-lactamase Assay, Ratio, Phase 3 (AID 2283596). In a few lines:
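HCT116 p53-bla cells (4000/well) given compound in DMSO (217-fold dilution) after 5 h, incubated 16 h at 37C. CCF4-AM substrate 2 h at room temperature; 460/530 nm emission ratio, gain fitted against DMSO.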

The nature of experiment [5]: TOX21_p53_BLA_p4_viability: Viability Assessment in the Tox21 HCT-116 p53 Agonism Beta-lactamase Assay, Phase 4 (AID 2283597).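 Note: hits lower the luminescence signal meaning cytotoxicity.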 In a few lines: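 We seeded HCT116 p53 reporter cells at 4000/well and waited 5 h. We then added compounds in DMSO at a 217-fold dilution and incubated for 16 h. Viability was read as CellTiter-Glo luminescence after 30 min at RT.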
Experiment [6] has as its target Cellular tumor antigen p53 (Homo sapiens) (UniProt P04637). Put plainly: TOX21_p53_BLA_p5_ratio: Tox21 HCT-116 p53 Agonism Beta-lactamase Assay, Ratio, Phase 5 (AID 2283599). Put shortly:
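HCT-116 cells carrying a p53-inducible beta-lactamase reporter were seeded at 4000 cells/well and dosed after 5 h with compound in DMSO (217-fold dilution). After 16 h at 37C, CCF4-AM substrate was added for 2 h, and the 460/530 nm emission ratio was scored as gain-of-signal versus DMSO.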

The target is the same in experiment [7]. Put plainly: TOX21_p53_BLA_p4_ratio: Tox21 HCT-116 p53 Agonism Beta-lactamase Assay, Ratio, Phase 4 (AID 2283601). In a few lines:
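HCT116 cells carrying an inducible beta-lactamase reporter were plated at 4000 cells/well, rested 5 h, then exposed to compounds in DMSO (217-fold dilution) for 16 h at 37C. CCF4-AM substrate was loaded 2 h at room temperature; 460/530 nm emission ratio scored gain-of-signal versus DMSO.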

Experiment [8] is described as follows: TOX21_p53_BLA_p5_viability: Viability Assessment in the Tox21 HCT-116 p53 Agonism Beta-lactamase Assay, Phase 5 (AID 2283600). In a few lines:
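Compounds, pinned from DMSO at 217-fold dilution, were left on the cells for 16 h. The viability endpoint was ATP content measured by CellTiter-Glo luminescence, where falling signal reflects cytotoxicity.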

The target of experiment [9] is PGR (gene 5241) (UniProt P06401). Put plainly: TOX21_PR_BLA_Followup_Antagonist_ratio: Tox21 HEK293 Progesterone Receptor (PR) Antagonism Beta-lactamase Follow-Up Assay, Ratio (AID 2283934). Put shortly:
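HEK293T PR-UAS-bla, 2% CS-FBS; 6 hr plating, then cpd + R5020 (1 nM final), 16 hr 37C/5% CO2. B/G FRET substrate 2 h RT. Ratio ch2/ch1 vs DMSO; CellTiter-Glo viability multiplexed, autofluorescence checked.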

Experiment [10] can be described thus: TOX21_PR_BLA_Followup_Agonist_viability: Viability Assessment in the Tox21 HEK293 Progesterone Receptor (PR) Agonism Beta-lactamase Follow-Up Assay (AID 2283935).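 Note: signal loss means lower viability so actives are cytotoxic.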 Put shortly: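 HEK293T PR-UAS-bla, 3,000 cells/well, 2% CS-FBS; 6 hr pre-incubation; cpd in DMSO, 16 hr 37C; LiveBLAzer 2 hr RT, then CellTiter-Glo 30 min RT, luminescence. Decrease = lost viability.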

A short description of experiment [11]: TOX21_PR_BLA_Followup_Antagonist_viability: Viability Assessment in the Tox21 HEK293 Progesterone Receptor (PR) Antagonism Beta-lactamase Follow-Up Assay (AID 2283936).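 Note: hits lower the luminescence signal meaning cytotoxicity.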 In a few lines:
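PR-UAS-bla HEK293T cells (3,000/well, 2% charcoal-stripped FBS) given compound plus R5020 agonist, 16 h at 37C. CellTiter-Glo added after bla read, 30 min at room temperature; luminescence loss indicates cytotoxicity.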

The target in experiment [12] is PGR (gene 5241) (UniProt P06401). Put plainly: TOX21_PR_LUC_Followup_Antagonist: Tox21 HEK293 Progesterone Receptor (PR) Antagonism Luciferase Follow-Up Assay (AID 2283938).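 Note: curve fitted upward as signal gain over DMSO baseline despite antagonist label.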 In a few lines: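 Luminescence from ONE-Glo reagent, measured after 30 min at room temperature, served as readout. Cells (HEK293 carrying PR-A-luc) had been treated 16 h at 37C with DMSO-dissolved compounds. Activity was fitted against DMSO controls.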

The nature of experiment [13]: TOX21_PR_LUC_Followup_Agonist_viability: Viability Assessment in the Tox21 HEK293 Progesterone Receptor (PR) Agonism Luciferase Follow-Up Assay (AID 2283941).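 Note: loss of signal means cytotoxicity so actives lower viability.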 In a few lines:
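Cells were kept 5 days in charcoal-stripped serum medium before plating HEK293-PR-A-luc at 3,000 cells/well. After 5 h they received DMSO-dissolved compound and incubated 16 h at 37C. Viability was taken from CellTiter-Glo ATP luminescence.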

The nature of experiment [14]: CCTE_Harrill_HTTr_Viability_MCF7: CCTE's 6-hour Cell Viability Assessment for the High-Throughput Transcriptomics (HTTr) Platform, in MCF-7 cells cultured in DMEM + 10% fetal bovine serum, Harrill Lab (AID 2284010; active = hit-call score of the fitted dose curve at least 0.9, where 1 is the maximum; inactive = score below 0.9). In a few lines: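 Cells were dosed with chemicals in an eight-point dilution series, imaged 6 hours later for propidium iodide uptake, and the endpoint was analyzed by bidirectional fitting against DMSO as negative control.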

Experiment [15] can be described thus: CCTE_Harrill_HTTr_Apoptosis_MCF7: CCTE's 6-hour Apoptosis Assessment for the High-Throughput Transcriptomics (HTTr) Platform, in MCF-7 cells cultured in DMEM + 10% fetal bovine serum, Harrill Lab (AID 2284011; active = hit-call score of the fitted dose curve at least 0.9, where 1 is the maximum; inactive = score below 0.9). Put shortly:
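Read-out: CellEvent Caspase 3/7 Green signal by high content imaging, gain-of-signal indicating apoptosis. MCF-7 cells, DMEM + 10% FBS, eight-point dilution series, 6 h exposure. Curves fitted bidirectionally relative to DMSO negative control.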

A short description of experiment [16]: CCTE_Harrill_HTTr_CellCount_MCF7: CCTE's Cell Proliferation Assessment for the High-Throughput Transcriptomics (HTTr) Platform, Harrill Lab (AID 2284012).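 Note: cells exposed to compound for six hours; intended direction is loss of nuclei count meaning fewer cells.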 Put shortly: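 Chemicals in eight-point dilution series are added to MCF-7 cells for six hours, nuclei are stained with Hoechst and imaged, and per-well nuclei counts are fitted in both directions relative to DMSO controls.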

Cellular tumor antigen p53 (Homo sapiens), sequence (P04637 whole entry, looked up): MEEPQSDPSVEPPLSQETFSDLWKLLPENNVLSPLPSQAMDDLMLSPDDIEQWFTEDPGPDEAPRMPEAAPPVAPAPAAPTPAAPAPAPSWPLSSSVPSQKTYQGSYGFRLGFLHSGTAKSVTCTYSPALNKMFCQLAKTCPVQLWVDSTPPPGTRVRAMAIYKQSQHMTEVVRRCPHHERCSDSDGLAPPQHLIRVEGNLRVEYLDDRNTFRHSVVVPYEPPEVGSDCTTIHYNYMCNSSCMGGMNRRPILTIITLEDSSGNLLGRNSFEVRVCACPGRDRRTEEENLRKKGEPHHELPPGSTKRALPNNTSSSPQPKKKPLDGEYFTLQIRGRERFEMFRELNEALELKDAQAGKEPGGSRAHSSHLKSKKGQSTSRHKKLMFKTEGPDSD
PGR (gene 5241), sequence (P06401 whole entry, looked up): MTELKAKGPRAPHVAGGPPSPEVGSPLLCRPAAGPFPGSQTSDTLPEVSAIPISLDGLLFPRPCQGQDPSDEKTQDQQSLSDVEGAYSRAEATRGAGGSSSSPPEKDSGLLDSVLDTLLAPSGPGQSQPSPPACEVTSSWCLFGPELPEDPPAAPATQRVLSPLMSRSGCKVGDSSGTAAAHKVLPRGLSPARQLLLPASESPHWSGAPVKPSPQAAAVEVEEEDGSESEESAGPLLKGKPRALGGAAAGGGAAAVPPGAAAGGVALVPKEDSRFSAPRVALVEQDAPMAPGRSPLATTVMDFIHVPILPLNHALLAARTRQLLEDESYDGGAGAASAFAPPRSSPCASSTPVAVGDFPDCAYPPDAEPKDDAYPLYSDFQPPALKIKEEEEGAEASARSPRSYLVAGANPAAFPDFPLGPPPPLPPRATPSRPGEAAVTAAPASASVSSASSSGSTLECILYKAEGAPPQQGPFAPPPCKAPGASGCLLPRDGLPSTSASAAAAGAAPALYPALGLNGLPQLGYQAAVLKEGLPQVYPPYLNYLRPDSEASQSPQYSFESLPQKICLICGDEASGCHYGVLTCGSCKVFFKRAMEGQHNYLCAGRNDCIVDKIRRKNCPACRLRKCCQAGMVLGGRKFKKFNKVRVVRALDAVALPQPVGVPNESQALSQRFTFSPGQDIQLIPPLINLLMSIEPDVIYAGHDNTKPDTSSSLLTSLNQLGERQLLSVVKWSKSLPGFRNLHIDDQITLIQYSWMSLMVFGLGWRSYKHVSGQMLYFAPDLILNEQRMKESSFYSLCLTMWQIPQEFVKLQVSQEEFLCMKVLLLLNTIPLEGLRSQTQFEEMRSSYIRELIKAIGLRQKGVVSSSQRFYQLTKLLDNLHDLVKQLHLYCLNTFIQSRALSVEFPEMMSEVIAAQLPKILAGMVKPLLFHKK

Consider `Cc1cc(Nc2ccc(O)cc2)ccc1N`, for which the outcome in experiment [1], in experiment [2], in experiment [5], in experiment [6] and in [7] was inactive. Besides, the figures for the AC50 in [3] and in experiment [4] were 46.7 µM (active) and 41.2 µM (active), respectively.

For `CC1(C)Oc2ccc(C#N)cc2[C@@H](N2CCCC2=O)[C@@H]1O`, the outcome in experiment [1], in experiment [2], in [3], in experiment [4], in experiment [5] and in experiment [6] was inactive. Also, the result in experiment [7] was inactive.

On to `CC[C@H]1OC(=O)[C@H](C)[C@@H](O[C@H]2C[C@@](C)(OC)[C@@H](O)[C@H](C)O2)[C@H](C)[C@@H](O[C@@H]2O[C@H](C)C[C@H](N(C)C)[C@H]2O)[C@](C)(OC)C[C@@H](C)C(=O)[C@H](C)[C@@H](O)[C@]1(C)O`, for which the compound was classed as inactive in experiment [1], in experiment [2], in [3], in experiment [4], in experiment [5] and in experiment [6]. Moreover, the outcome in experiment [7] was inactive.

`Nc1ccncc1N`: the result in experiment [1], in experiment [2], in [3], in experiment [4], in experiment [5] and in experiment [6] was inactive. Moreover, the result in experiment [7] was inactive.

For the compound `COc1ccc2cc1Oc1cc3c(cc1OC)CC[N+](C)(C)[C@H]3Cc1ccc(cc1)Oc1c(OC)c(OC)cc3c1[C@@H](C2)[N+](C)(C)CC3`, the compound was classed as inactive in experiment [1], in experiment [2], in experiment [3], in [4], in experiment [5] and in experiment [6]. Also, the result in [7] was inactive.

As for `CCCCCCCCCCCCI`, the compound was classed as inactive in [1], in experiment [2], in [3], in experiment [4], in experiment [5] and in [8].

Consider `CN(C)C(=O)Oc1cccc([N+](C)(C)C)c1`, for which the result in [1], in experiment [2], in experiment [3], in [4], in experiment [5] and in [6] was inactive. The result in experiment [7] was inactive.

For `CCOC(=O)C1=C(C)NC(C)=C(C(=O)OC)C1c1cccc([N+](=O)[O-])c1` (configuration not stated), the result in experiment [1], in experiment [2], in experiment [3], in experiment [4], in experiment [5] and in experiment [6] was inactive. For the same compound, the result in experiment [7], in experiment [10], in experiment [11] and in [13] was inactive. The AC50 was 14.9 µM (active) in [9] and 11.2 µM (active) in experiment [12].

Turning to `C#CCN(C)Cc1ccccc1`, the outcome in [1], in experiment [2], in experiment [3], in [4], in [5] and in [6] was inactive. Further, the result in experiment [7], in experiment [14] and in [15] was inactive.

As to `Cc1ccc2c(ccc3ccccc32)c1`, the compound was classed as inactive in [1], in experiment [2], in [3], in [4], in [5] and in experiment [6]. In addition, in [7], the outcome was inactive.

In the case of `OCC1CC2CC1C1CCC(CO)C21` (configuration not stated), the call in [1], in [2], in experiment [3], in [4], in [5] and in [6] was inactive. For the same compound, the outcome in experiment [7], in experiment [14], in experiment [15] and in [16] was inactive.

On to `COc1cc2c(cc1OC)-c1cc3ccc(OC)c(OC)c3c[n+]1CC2`, for which the compound was classed as inactive in experiment [1], in [2], in experiment [3], in [4], in experiment [5] and in experiment [8].
